Data on 58 molecules can be found in PubChem BioAssay (Tox21).

Experiment [1] can be described thus: cAMP Responsive Elements (CRE) small molecule antagonists, cell-based qHTS assay: qHTS cell viability counter screen (AID 2060913). Also: nearly all actives have a fitted effect of over 40% in size. In short, it runs like this: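 CRE-bla HEK293T cells (2,000/well, 18 h) given compound plus NKH477 0.25 uM final for 3 h at 37C; viability counter-screen by CellTiter-Glo luminescence in same wells after 30 min.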
Background: Quantitative high-throughput screening tests each substance at several concentrations.

Experiment [2] can be described thus: cAMP Responsive Elements (CRE) small molecule agonists, cell-based qHTS assay: qHTS cell viability counter screen (AID 2060914).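 Also: viability read after 3 h of compound exposure; nearly all actives have a fitted effect of over 50% in size.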 In a few lines: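 CRE-bla HEK 293T cells, plated 18 h at 37 °C, were exposed to compounds for 3 h at 37 °C/5% CO2. Viability was then measured in the same wells by CellTiter-Glo luminescence after 30 min at room temperature.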

Inconclusive results are not listed. A number with no mark means an inactive call. Activity calls are given as the source filed them. Calls follow the shape of the dose curve; as a rule, active = well fitted cell-killing curve with a large enough effect in the repeat runs; inconclusive = weak or mixed curves, or effect the other way; inactive = flat fitted curve, though single readings scatter.
% is scaled to controls: 0 for no effect and ±100 for the full control effect; potency is read from the fitted curve at half-maximal effect.

`OC[C@@H](O)C(O)[C@@H](O)CO` (stereo partly specified): the Potency result in experiment [1] and in experiment [2] was “inactive” each time.

As to `COc1cc(C(=S)N2CCOCC2)cc(OC)c1OC`, the Potency result in experiment [1] and in experiment [2] was “inactive” each time.

With `Nc1ccccc1[N+](=O)[O-]`, the Potency entry in experiment [1] and in experiment [2] was “inactive” in each case.

For `Cc1ccc(-c2ccccc2)cc1`, the Potency result in experiment [1] and in experiment [2] was “inactive” each time.

Turning to `O=C(O)CCCCCCC(=O)O`, the Potency entry in experiment [1] and in experiment [2] was “inactive” each time.

`CC(=O)Nc1ccc(C)cc1C`: the Potency entry in experiment [1] and in experiment [2] was “inactive” each time.

Consider `Nc1cccc(S(=O)(=O)O)c1`, for which the Potency result in experiment [1] and in experiment [2] was “inactive” each time.

Consider `CCC(=O)Nc1ccc(O)cc1`, for which the Potency result in experiment [1] and in experiment [2] was “inactive” throughout.

In the case of `C[C@]12CCC(=O)C=C1CC[C@H]1[C@@H]3CC[C@](O)(C(=O)CO)[C@@]3(C)C[C@H](O)[C@@]12F`, the Potency entry in experiment [1] and in experiment [2] was “inactive” each time.

As for `c1ccc(OCCOc2ccccc2)cc1`, the Potency result in experiment [1] and in experiment [2] was “inactive” throughout.

As for `Oc1c(I)cc(Cl)c2cccnc12`, the Potency result in experiment [1] and in experiment [2] was “inactive” in each case.

For the molecule `Clc1ccc(Cl)c(Cl)c1Cl`, the Potency result in experiment [1] and in experiment [2] was “inactive” each time.

Regarding `CC1=NN(c2ccccc2)C(=O)C1`, the Potency entry in experiment [1] and in experiment [2] was “inactive” throughout.

As for `CCn1cc(C(=O)O)c(=O)c2cc(F)c(N3CCNCC3)cc21`, the Potency result in experiment [1] and in experiment [2] was “inactive” in each case.

On to `COC(=O)CS`, for which the Potency result in experiment [1] and in experiment [2] was “inactive” in each case.

Regarding `CCCCC(CC)CN=C(N)NC(N)=NCCCCCCN=C(N)NC(N)=NCC(CC)CCCC` (stereo unspecified), the Potency in experiment [1] was 21.1 µM (active); in experiment [2], 16.8 µM (active).

As for `O=C(O)/C=C\C(=O)O`, the Potency result in experiment [1] and in experiment [2] was “inactive” in each case.

With `CC1=CCC(C(C)C)=CC1`, the Potency result in experiment [1] and in experiment [2] was “inactive” each time.

Consider `C=C/C(C)=C/C/C=C(\C)CCC=C(C)C`, for which the Potency result in experiment [1] and in experiment [2] was “inactive” throughout.

On to `BrC(Br)C(Br)Br`, for which the Potency entry in experiment [1] and in experiment [2] was “inactive” in each case.

Regarding `CCCCCCCC/C=C\CCCCCCCC(=O)OC(CO)CO`, the Potency entry in experiment [1] and in experiment [2] was “inactive” in each case.

Consider `N#Cc1ccc(C(c2ccc(C#N)cc2)n2cncn2)cc1`, for which the Potency entry in experiment [1] and in experiment [2] was “inactive” throughout.

On to `NNC(=O)c1cccc(C(=O)NN)c1`, for which the Potency entry in experiment [1] and in experiment [2] was “inactive” in each case.

`CCCCCCCCCCCCCCCC(=O)NCCO`: the Potency result in experiment [1] and in experiment [2] was “inactive” each time.

Regarding `CNc1ccccc1`, the Potency entry in experiment [1] and in experiment [2] was “inactive” each time.

Take `NC(=S)NNC(N)=S`: the Potency entry in experiment [1] and in experiment [2] was “inactive” in each case.

For the molecule `O=C(O)CS`, the Potency result in experiment [1] and in experiment [2] was “inactive” each time.

`C=CC(C)=CCC=C(C)C`: the Potency result in experiment [1] and in experiment [2] was “inactive” each time.

As to `OCCC(O)CO` (stereo unspecified), the Potency entry in experiment [1] and in experiment [2] was “inactive” each time.

Consider `CCC1COC(=O)O1` (stereo unspecified), for which the Potency result in experiment [1] and in experiment [2] was “inactive” in each case.

As to `C=C[Si](OCCOC)(OCCOC)OCCOC`, the Potency entry in experiment [1] and in experiment [2] was “inactive” each time.

Turning to `CC(C)(O)CCC(C)(C)O`, the Potency result in experiment [1] and in experiment [2] was “inactive” in each case.

For `Cc1ccc2nc(-c3ccc(N)cc3)sc2c1S(=O)(=O)O`, the Potency result in experiment [1] and in experiment [2] was “inactive” in each case.

Regarding `CCCOC(=O)c1c(Cl)c(Cl)c(Cl)c(Cl)c1C(=O)OCCC`, the Potency entry in experiment [1] and in experiment [2] was “inactive” in each case.

With `c1ccc(-c2ccc(-c3ccccc3)cc2)cc1`, the viability change, negative = cytotoxic in experiment [1] is 0.929% [at 18.9 µM]. For the same molecule, in experiment [2], the activity change, negative = cytotoxicity was 0.504% [at 18.9 µM].

As for `C=CCOC(=O)CCCCCC`, the Potency result in experiment [1] and in experiment [2] was “inactive” in each case.

Take `CCC(=O)OC`: the Potency result in experiment [1] and in experiment [2] was “inactive” each time.

As for `C#C[C@]1(O)CC[C@H]2[C@@H]3CCC4=Cc5oncc5C[C@]4(C)[C@H]3CC[C@@]21C`, the Potency result in experiment [1] and in experiment [2] was “inactive” in each case.

Turning to `Nc1ccc(C(=O)OCCCOC(=O)c2ccc(N)cc2)cc1`, the Potency entry in experiment [1] and in experiment [2] was “inactive” throughout.

Consider `CC(C)(c1ccccc1)c1ccc(Nc2ccc(C(C)(C)c3ccccc3)cc2)cc1`, for which the Potency result in experiment [1] and in experiment [2] was “inactive” in each case.

For `CCCCN(C)C`, the Potency entry in experiment [1] and in experiment [2] was “inactive” throughout.

In the case of `O=S(=O)(O)NC1CCCCC1`, the Potency result in experiment [1] and in experiment [2] was “inactive” each time.

With `CCC(C)c1ccccc1O` (stereo unspecified), the Potency entry in experiment [1] and in experiment [2] was “inactive” throughout.

Regarding `CCCCc1cc2ccccc2c(OCCN(C)C)n1`, the Potency result in experiment [1] and in experiment [2] was “inactive” throughout.

With `Cc1c(NC(C)C)c(=O)n(-c2ccccc2)n1C`, the Potency entry in experiment [1] and in experiment [2] was “inactive” each time.

With `O=C(O)c1cc2ccccc2nc1C(=O)O`, the Potency result in experiment [1] and in experiment [2] was “inactive” in each case.

As for `CCCCCc1ccco1`, the Potency result in experiment [1] and in experiment [2] was “inactive” in each case.

Regarding `CCCCCSCCCCC`, the Potency entry in experiment [1] and in experiment [2] was “inactive” each time.

In the case of `CS(=O)(=O)c1ccc([C@@H](O)[C@@H](CF)NC(=O)C(Cl)Cl)cc1`, the Potency result in experiment [1] and in experiment [2] was “inactive” throughout.

For `Oc1cccc2ccccc12`, the Potency entry in experiment [1] and in experiment [2] was “inactive” in each case.

For `CCCCOC(=O)CCCCC(=O)OCCCC`, the Potency result in experiment [1] and in experiment [2] was “inactive” in each case.

With `C#CCN[C@@H]1CCc2ccccc21`, the Potency entry in experiment [1] and in experiment [2] was “inactive” each time.

`CCCCCCCOC(=O)c1ccc(O)cc1`: the Potency result in experiment [1] and in experiment [2] was “inactive” throughout.

In the case of `CN1C(=O)c2ccccc2C1=O`, the Potency result in experiment [1] and in experiment [2] was “inactive” each time.

Regarding `CCCSS/C(CCO)=C(\C)N(C=O)Cc1cnc(C)nc1N`, the Potency result in experiment [1] and in experiment [2] was “inactive” in each case.

For the molecule `CC(=O)OCC1=C(C(=O)O)N2C(=O)[C@@H](NC(=O)Cc3cccs3)[C@H]2SC1`, the Potency result in experiment [1] and in experiment [2] was “inactive” throughout.

For the molecule `COC(=O)c1ccccc1OC`, the Potency result in experiment [1] and in experiment [2] was “inactive” throughout.

As to `CC(C)(c1cc(Br)c(OCC(Br)CBr)c(Br)c1)c1cc(Br)c(OCC(Br)CBr)c(Br)c1` (stereo unspecified), the Potency result in experiment [1] and in experiment [2] was “inactive” in each case.
